# According to PubChem BioAssay:
# The list shows a part of the results. Activity calls are given as the source filed them. Cut-off read from the data, not from the text of the source, unless noted: active = inhibition above about 13%; inactive = the rest.
# Test system: not listed separately
# Assay: Gal4-VP16 luciferase reporter inhibitors, counter-screen for COUP-TFII antagonist project, cell-based, luminescence, HEK293 (AID 687007)
# Settings: at 8.5 µM, active compounds read high
row,SMILES,inhibition
1,CCc1cc2c(NC3CCCC3)ncnc2s1,5.31% (inactive)
2,O=C1C=C(c2ccnc3cc(Cl)ccc23)C[C@@H](c2ccc3c(c2)OCO3)C1,2.65% (inactive)
3,N#C[C@]1(S(=O)(=O)c2ccccc2)C[C@@H]2ON=C(c3cccc(Br)c3)[C@@H]2C1,2.59% (inactive)
4,CCCCCc1c(-c2ccc(OC)c(OC)c2)ncn1CCc1ccccc1OC,4.25% (inactive)
5,O=C(CCC(=O)N1CCN(S(=O)(=O)c2ccc(Cl)cc2)CC1)NCc1cccc(C(F)(F)F)c1,7.21% (inactive)

# Target: COUP transcription factor 2 (Homo sapiens) (UniProt P24468)
# Assay: NR2F2 transcriptional activity inhibitors, confirmation, cell-based, luciferase reporter, HEK293, triplicate (AID 687008;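 active = mean inhibition over three repeats above a set limit taken from the earlier primary screen, cut at about 38% in these data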;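 note: 100% = cells given the luciferase reporter alone without the COUP-TF2 vector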)
# Settings: HEK293 NGFI-A luciferase reporter, luminescence; at 8.5 µM; active compounds read high
# COUP transcription factor 2 (Homo sapiens), sequence (P24468 whole entry, looked up): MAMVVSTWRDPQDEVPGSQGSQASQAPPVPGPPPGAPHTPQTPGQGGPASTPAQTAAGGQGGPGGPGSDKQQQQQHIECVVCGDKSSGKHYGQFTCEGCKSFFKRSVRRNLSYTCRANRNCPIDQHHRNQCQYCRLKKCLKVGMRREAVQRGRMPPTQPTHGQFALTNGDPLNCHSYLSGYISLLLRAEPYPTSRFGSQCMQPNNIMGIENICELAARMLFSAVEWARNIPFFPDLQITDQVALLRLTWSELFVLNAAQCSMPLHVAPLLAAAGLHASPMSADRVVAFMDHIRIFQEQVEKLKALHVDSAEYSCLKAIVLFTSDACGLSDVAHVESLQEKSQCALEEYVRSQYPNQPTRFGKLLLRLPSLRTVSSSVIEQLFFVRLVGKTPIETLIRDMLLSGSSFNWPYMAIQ
row,SMILES,inhibition
1,CCc1cc2c(NC3CCCC3)ncnc2s1,29.9% (inactive)
2,O=C1C=C(c2ccnc3cc(Cl)ccc23)C[C@@H](c2ccc3c(c2)OCO3)C1,44.8% (active)
3,N#C[C@]1(S(=O)(=O)c2ccccc2)C[C@@H]2ON=C(c3cccc(Br)c3)[C@@H]2C1,14.3% (inactive)
4,CCCCCc1c(-c2ccc(OC)c(OC)c2)ncn1CCc1ccccc1OC,25.6% (inactive)
5,O=C(CCC(=O)N1CCN(S(=O)(=O)c2ccc(Cl)cc2)CC1)NCc1cccc(C(F)(F)F)c1,53.4% (active)
